Columns and labels:
Test in all cases: fraction of microhomology deletions among edited reads; higher = more MH deletions
Conditions in all cases: mESC; 2uM; 72 h treatment, harvest day 5
[1] = compound: CO[C@H]1/C=C/O[C@@]2(C)Oc3c(C)c(O)c4c(O)c(c(/C=N/N5CCN(C6CCCC6)CC5)c(O)c4c3C2=O)NC(=O)/C(C)=C\C=C\[C@H](C)[C@H](O)[C@@H](C)[C@@H](O)[C@@H](C)[C@H](OC(C)=O)[C@@H]1C [Rifapentine]
[2] = compound: COc1ccccc1-c1cc(Nc2cccc(CS(N)(=O)=O)c2)ncn1
[3] = compound: C[C@@H]1CN(CC(=O)Nc2ccc3c(c2)Cc2cccc(-c4cc(=O)cc(N5CCOCC5)o4)c2S3)C[C@H](C)O1
[4] = compound: Cc1cc(C)nc(SCC(=O)Nc2ncc(Cc3cccc4ccccc34)s2)n1
[5] = compound: Cc1cccc(CC(=O)N2CCc3c2ccc(-c2cn(C)c4ncnc(N)c24)c3F)n1
[6] = compound: NC(=O)c1ccc2nc(-c3ccc(Oc4ccc(Cl)cc4)cc3)[nH]c2c1 [Chk 2 inhibitor II (BML-277)]
[7] = compound: Nc1cc(F)ccc1NC(=O)c1ccc(CNC(=O)/C=C/c2cccnc2)cc1 [Tucidinostat (Chidamide)]
[8] = compound: Nc1nc2[nH]cc(CCc3ccc(C(=O)N[C@@H](CCC(=O)O)C(=O)O)cc3)c2c(=O)[nH]1 [Pemetrexed]
[9] = compound: Nc1ncnc2c1c(-c1cnc3[nH]ccc3c1)nn2C1CCCC1
[10] = compound: O=C(c1cccc(Cl)c1F)N1CCN(Cc2cccc(Nc3nccs3)n2)CC1

Row | Target | fraction of microhomology deletions among edited reads [1] | fraction of microhomology deletions among edited reads [2] | fraction of microhomology deletions among edited reads [3] | fraction of microhomology deletions among edited reads [4] | fraction of microhomology deletions among edited reads [5] | fraction of microhomology deletions among edited reads [6] | fraction of microhomology deletions among edited reads [7] | fraction of microhomology deletions among edited reads [8] | fraction of microhomology deletions among edited reads [9] | fraction of microhomology deletions among edited reads [10]
1 | 1.0 (DMSO control at this site: 1-bp insertion 0.521, MH deletion 0.323, edited 0.141) GTGTCACAGTGCACGAGTGACGGGATAATGTGCTGACAGGTAATTGATAGGCTTCCAACTT | 0.256 | 0.224 | 0.0962 | 0.248 | 0.227 | 0.243 | 0.215 | 0.342 | 0.163 | 0.209
2 | 3.0 (DMSO control at this site: 1-bp insertion 0.109, MH deletion 0.149, edited 0.09) TGCTAGCGCCCCCACAAAGCGGACCAGCCAGCACTATAGGGAATAAGGCCAACTTGCACCC | 0.188 | 0.178 | 0.0553 | 0.188 | 0.186 | 0.237 | 0.204 | 0.171 | 0.166 | 0.193
3 | 2.0 (DMSO control at this site: 1-bp insertion 0.364, MH deletion 0.356, edited 0.125) GGTGCCCCCGAGACCTACGCGAACCGAAATCGATGTCCGGTGCGCAAGCAGGGCTGGCGTC | 0.417 | 0.327 | 0.123 | 0.378 | 0.3 | 0.397 | 0.303 | 0.408 | 0.262 | 0.256
4 | 23.0 AGAACAAAGCGCTCATATAACGATATGGGGGGTTATGGGGGGTTGAATTGCTTCAGCACGA | – | – | – | – | – | – | – | – | – | 0.856
5 | 22.0 (DMSO control at this site: 1-bp insertion 0.573, MH deletion 0.229, edited 0.045) CTGATGGTTGAAGGATTTAGCCGGGGTCCTAGACGCCGGGGTCCTAGACGAAAGGGCCACG | 0.142 | 0.163 | 0.0591 | 0.188 | 0.0873 | 0.201 | 0.209 | 0.267 | – | 0.0524
6 | 21.0 CGATTGAGAGTCAAACGGGCCAGAAAACTCCGGGAACGGGCCAGAAAACTCCGGGGCATGG | 0.216 | 0.183 | 0.0533 | 0.176 | – | 0.226 | 0.127 | 0.186 | 0.144 | –
7 | 31.0 (DMSO control at this site: 1-bp insertion 0.315, MH deletion 0.329, edited 0.026) ACCTCCACAGGCTGGGTGGCCCGGAGGCTGGGCGGCCCGGAGGCTGGGCTGGGCGAGTATC | 0.467 | 0.487 | – | 0.512 | – | – | 0.459 | 0.605 | 0.333 | 0.391
8 | 28.0 (DMSO control at this site: 1-bp insertion 0.035, MH deletion 0.77, edited 0.142) TGGTTCTTCCTTTGTAGAGAGTGTTCATCTGGGAATCTGGGACTTGGATGAGACAATCATT | 0.794 | 0.755 | 0.768 | 0.777 | 0.747 | 0.768 | 0.739 | 0.737 | 0.748 | 0.76
9 | 30.0 (DMSO control at this site: 1-bp insertion 0.074, MH deletion 0.67, edited 0.142) GAGCTGGCATGAGTATTTGTGCCACATGGCTCCCACATGGCTCCACATGCAAGTTTGAAAC | 0.684 | 0.599 | 0.335 | 0.69 | 0.586 | 0.67 | 0.607 | 0.644 | 0.635 | 0.638
10 | 5.0 (DMSO control at this site: 1-bp insertion 0.214, MH deletion 0.567, edited 0.105) CGCTGACCCGAGACCTACGCGAACCGAAATCGGCGACCGGTGCGCAAGCAGGGCTGGCGTC | 0.578 | 0.519 | 0.353 | 0.571 | 0.568 | 0.58 | 0.526 | 0.565 | 0.512 | 0.537

Source: the supplement of paper PMC8387472
